Here are results for 17 compounds from PubChem BioAssay.

This assay deals with Pantothenate synthetase (Mycobacterium tuberculosis (strain ATCC 25618 / H37Rv)) (UniProt P9WIL5). The experiment in a line: Recombinant Mtb pantothenate synthetase (PanC) inhibitors, coupled enzyme, confirmatory (AID 375).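 Further: 0% = full reaction with vehicle and 100% = no enzyme background.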 Conditions: coupled enzyme assay; at 10 µM, active compounds read high.

Each structure is given as a SMILES string. Calls of active or inactive are those of the source. How the calls were made is not given here.

Pantothenate synthetase (Mycobacterium tuberculosis (strain ATCC 25618 / H37Rv)), sequence (P9WIL5 whole entry, looked up): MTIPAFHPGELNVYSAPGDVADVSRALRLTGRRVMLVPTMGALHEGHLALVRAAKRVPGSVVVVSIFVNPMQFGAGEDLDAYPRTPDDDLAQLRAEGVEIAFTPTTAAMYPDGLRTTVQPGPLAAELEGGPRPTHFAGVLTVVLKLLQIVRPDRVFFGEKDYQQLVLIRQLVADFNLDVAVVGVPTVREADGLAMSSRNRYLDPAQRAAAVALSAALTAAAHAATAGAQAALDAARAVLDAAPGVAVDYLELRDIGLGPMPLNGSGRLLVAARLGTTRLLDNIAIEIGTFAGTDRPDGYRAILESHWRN

Consider `O=C(CSc1nnc(-c2ccc(Br)cc2)n1C1CCCCC1)N1CCCC1`, for which the inhibition is 2% (inactive).

For `CCCC(NC(=O)c1ccccc1)c1nc2ccccc2n1Cc1ccc(C(=O)OC)o1` (configuration not stated), the inhibition was 0% (inactive).

Take `COC(=O)c1cccc(Nc2cc(C)nc(-c3ccccc3O)n2)c1`: the inhibition is 1% (inactive).

As to `Cc1ccc2c(COn3nnc4ccc(S(=O)(=O)N(C)C)cc43)cc(=O)oc2c1C`, the inhibition is 3% (inactive).

As to `CCOc1cc(C2C(C#N)=C(N)Oc3n[nH]c(CC)c32)ccc1OCCN1CCOCC1` (configuration not stated), the inhibition is 0% (inactive).

Consider `CCCS(=O)(=O)N1CCN(Cc2ccc(OCc3ccccc3)c(OC)c2)CC1`, for which the inhibition was 4% (inactive).

As to `Cc1cc(-c2ccccc2)c2nncn2n1`, the inhibition was 3% (inactive).

For `Cc1ccc(Nc2nc(N)nc(CN3CCCCCC3)n2)cc1`, the inhibition is 2% (inactive).

`Cc1ccc(-c2nnn(CC(=O)NC3CC4CCC3C4)n2)cc1` (configuration not stated): the inhibition was 4% (inactive).

On to `Cc1cc(C)cc(-n2nnc(C(=O)NCc3ccc4c(c3)OCO4)c2N)c1`, for which the inhibition is 0% (inactive).

Turning to `CCCCc1nc(NCCNC(=O)c2ccco2)c(C#N)c2c1CSC(C)(C)C2`, the inhibition was 3% (inactive).

On to `CCn1c(SCC(=O)Nc2ccc3c(c2)OCO3)nc2c(c1=O)SC(C)C2` (configuration not stated), for which the inhibition was 0% (inactive).

For the compound `O=C(c1cccs1)c1cn(CC(=O)N2CCc3ccccc3C2)c2ccccc12`, the inhibition was 2% (inactive).

Consider `Cc1ccc2c(C)nc(NC3=NCN(C(C)C)CN3)nc2c1`, for which the inhibition is 0% (inactive).

In the case of `CC1(C)CC(=O)C(CC2=C(O)CC(C)(C)CC2=O)=C(O)C1`, the inhibition is 4% (inactive).

As to `N=c1c[n+](N2CCOCC2)[n-]o1`, the inhibition is 0% (inactive).

For `COc1cc(NC(=O)CSCc2cnn(-c3ccccc3)c2-n2cccc2)cc(OC)c1`, the inhibition is 6% (inactive).

Broadly, the inhibition is the drop in the measured response relative to a control, in per cent.
